An excerpt weighted towards active compounds, which were near 2% of everything screened.
CHO-K1 Ca antag: nonselective inhibitor or artifact in parental CHO-K1 cells; ATP-induced calcium, Fluo-8 fluorescence; inhibition, % at 3 µM; 360,000 compounds, 0.6% hits; AID 602250;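 active means inhibition above a per-plate cutoff, the plate's mean sample inhibition plus 3 SD, cut at about 24% in these data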;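 further: 0% = DMSO plus EC80 ATP and 100% = DMSO alone without ATP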
CHO-K1 Ca ag: M1 agonist counterscreen hit in parental CHO-K1 cells. Fluo-8 calcium fluorescence; scaled to maximal ATP response, vehicle zero. activation, % at 3 µM. 360,000 compounds, 0.48% hits. AID 602248; in the data active means activation above about 15%;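 further: untransfected CHO-K1 host cells lacking M1 receptor as counterscreen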
M4 antag: blocks acetylcholine activation of human M4 receptor; 360,000 compounds, 0.73% hits; CHO-hM4 cells, ACh EC80, Fluo-8 calcium fluorescence; AID 624125; P08173; inhibition, % at 3 µM;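 active means inhibition above its plate's cutoff, the mean inhibition of sample wells plus 3 SD, cut at about 27% in these data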;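 further: 0% = acetylcholine EC80 with DMSO and 100% = DMSO without agonist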
Target sequence (P08173 whole entry, looked up): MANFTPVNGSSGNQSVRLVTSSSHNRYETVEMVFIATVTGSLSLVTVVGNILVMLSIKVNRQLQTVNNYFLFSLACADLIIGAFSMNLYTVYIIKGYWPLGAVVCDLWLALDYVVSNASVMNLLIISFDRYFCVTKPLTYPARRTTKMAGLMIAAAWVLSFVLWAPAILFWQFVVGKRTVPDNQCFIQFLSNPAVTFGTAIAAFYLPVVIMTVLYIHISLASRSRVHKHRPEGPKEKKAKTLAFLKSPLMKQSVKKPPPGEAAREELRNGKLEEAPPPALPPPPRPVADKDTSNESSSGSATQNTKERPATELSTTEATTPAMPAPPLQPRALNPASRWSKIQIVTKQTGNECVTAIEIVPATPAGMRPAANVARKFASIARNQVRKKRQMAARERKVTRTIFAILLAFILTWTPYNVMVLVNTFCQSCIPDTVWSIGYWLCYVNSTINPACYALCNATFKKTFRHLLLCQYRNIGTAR
CHRM4 PAM: CHRM4 positive allosteric modulation; CHO-K1 hM4/Gqi5, Fluo-8 calcium fluorescence, ACh EC20; 0% = ACh EC20, 100% = maximal ACh; activation, % at 3 µM; 360,000 compounds, 0.4% hits;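 active means activation above its plate's cutoff, the mean activation of sample wells plus 3 SD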
CHO-K1 Ca PAM: M1 PAM counterscreen hit in parental CHO-K1 cells. ATP EC20, Fluo-8 calcium fluorescence; 0% at ATP EC20, 100% at ATP max. activation, % at 3 µM. 360,000 compounds, 0.02% hits;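 active means activation above the run cutoff, the mean activation of all test compounds plus 3 SD, cut at about 40% in these data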;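 further: peak over basal fluorescence ratio in a 140 s read after ATP addition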
M4 ag: CHRM4 agonism in calcium assay; 360,000 compounds, 0.14% hits; AID 624127; activation, % at 3 µM; CHO-K1 hM4/Gqi5, Fluo-8 calcium fluorescence; vehicle 0%, full acetylcholine response 100%;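 active means activation above the run mean over all test wells plus 3 SD, cut at about 32% in these data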;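 further: peak over basal fluorescence ratio per well then scaled between controls; 0% = DMSO wells and 100% = acetylcholine at EC100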
Starred values were filed as active, the others as inactive.

SMILES	CHO-K1 Ca antag	CHO-K1 Ca ag	M4 antag	CHRM4 PAM	CHO-K1 Ca PAM	M4 ag
CC(SCc1ccccc1)C(=O)Nc1ccc(F)cc1 (stereo not drawn)	-13	1	-8	-1	15	0
O=C1CSC2(C(=O)N3CCCc4cccc2c43)N1c1cccc(C(F)(F)F)c1 (stereo not drawn)	-8	0	50*	-32	12	-2
CCC(C)Sc1ccc(-c2nc3ccc(C)cn3c2NCc2ccccc2)cc1OC (stereo not drawn)	0	2	44*	-5	-5	10
O=C(Nc1ccc(C(F)(F)F)cc1)C1CCN(c2cnccn2)CC1	-19	3	-14	-1	22	18
COc1ccc(S(=O)(=O)NC(=O)C2(C)CCN2C(=O)Cc2ccccc2)cc1OC (stereo not drawn)	-3	1	-9	0	1	1
CCc1ccccc1NC(=O)c1ccc(CN2CCC(Cc3ccccc3)CC2)cc1	-12	2	36*	-21	23	6
O=S(=O)(c1cccc(Cn2nnc(-c3ccccc3)n2)c1)N1CCOCC1	-5	16*	8	-5	-1	18
O=C(CN1CCc2ccccc21)NCc1ccc2c(c1)OCO2	29*	0	-2	0	-16	0
COc1ccc2[nH]c3c(c2c1)CCNC3=O	-5	1	-5	8	8	0
CC(C)S(=O)(=O)N1CCCC(c2cc(C(=O)NCc3ccccc3)no2)C1 (stereo not drawn)	-3	0	-12	2	7	2
CNc1cncc(-c2cccc(C(C)=O)c2)n1	0	0	1	-3	-4	2
CC1=Nn2c(nc(-c3ccccc3)c2-c2ccccc2)N(CC(N)=O)C(=O)C1	-5	1	-14	17	11	1
O=C(Nc1ccc(F)cc1)N(Cc1ccco1)Cc1cc2cc3c(cc2[nH]c1=O)OCO3	-7	1	9	-1	13	1
Cc1ccc2nc(CCc3nc4ccc(C)cc4[nH]3)[nH]c2c1	-1	1	-1	14*	17	1
O=C(NN=Cc1c(O)ccc2ccccc12)c1ccc2c(c1)OCO2	4	0	-8	23*	-8	3
CC1(C)COC(c2cc3c(cc2Br)OCO3)OC1	-3	0	-13	1	-12	0
CN(C)[C@H]1CCN([C@H]2CS(=O)(=O)N[C@@H]2COCc2ccccc2)C1	11	1	-13	12	21	0
COC(=O)CN(c1cc(Cl)ccc1OC)S(=O)(=O)c1ccc(C)cc1	-5	0	5	-6	12	-1
Cc1ccnc(NC(=O)CCNC(=O)c2ccccc2Cl)c1	-3	3	-3	21*	8	1
O=C(Nc1ccccc1C(=O)NCCN1CCOCC1)c1ccc(Cl)cc1Cl	-6	0	-1	4	17	2
COc1ccc(CNC(=O)c2cccc3c(-c4cccc(C(N)=O)c4)coc23)cc1OC	26*	11	21	-10	-14	21
O=C(Nc1ccc(Oc2ccccc2)cc1)c1ccc2sc([C@H]3C[C@H](O)[C@@H](CO)O3)nc2c1	0	6	28*	-2	11	9
COc1ccc(S(=O)(=O)N2CCC[C@H]2C(=O)N2CCC[C@H]2C(=O)NCc2ccc(F)cc2F)cc1C	-6	0	-9	0	-1	0
Cc1ccc(NC(=O)c2c(Cl)n(C)c3ccccc23)cc1	-6	0	-5	8	22	-1
O=c1c2ccccc2nc(/C=C/c2ccccc2)n1CCCO	-5	2	-4	-8	-10	9
CCNc1sc(C(=O)c2cccs2)c(N)c1-c1nc2ccccc2s1	5	2	38*	2	3	3
COc1ccc(CCNC(=S)N2CCC(C(=O)c3ccc(F)cc3)CC2)cc1OC	-4	15*	-1	-11	9	16
Cc1ccc(S(=O)(=O)N(C)C[C@H]2OCc3cnnn3CCCC(=O)N([C@@H](C)CO)C[C@H]2C)cc1	-3	0	-11	-2	9	0
COc1ccc(NC2CCCN(C(=O)COc3ccc(C)cc3)C2)cc1 (stereo not drawn)	0	0	0	1	-6	0

Screening results from PubChem BioAssay.
